Test results taken from PubChem BioAssay AID1159580 (chemical genetic matrix, 2015).
“And” between values parts separate entries of the source, which are not always exact repeats. Equal entries are not always repeated. The whole screen tested about 5,500 compounds, of which about 2,000 (36%) were called active. Inconclusive results (about 18%) are left out. No stated cut-off is given here; in the data, active means normalized growth mostly below about 0.91 (no sharp cut-off); inconclusive means no clear call, values can overlap the other calls; inactive means mostly above about 0.92. The list shows a part of the results.

Assay: chemical genetic growth profiling, strain panel (AID 1159580);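 further: tested at 20 µM; growth read once vehicle control cultures reached saturation at 30 °C; 1 = growth at the plate median or of vehicle wells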
Conditions: S. cerevisiae deletion strains, growth OD

Measured: normalized growth

Cc1cc(-c2ccccc2)nnc1NCCN1CCOCC1
inactive: locus YAL013W, strain DEP1, stronger effect = lower value 1 | locus YAL021C, strain ccr4, stronger effect = lower value 0.985 | locus YAL026C, strain drs2, stronger effect = lower value 0.991 | locus YAL030W, strain snc1, stronger effect = lower value 0.986 | locus YBL061C, strain skt5, stronger effect = lower value 0.991 | locus YBR009C, strain hhf1, stronger effect = lower value 0.989 | locus YBR021W, strain FUR4, stronger effect = lower value 0.999 | locus YBR023C, strain chs3, stronger effect = lower value 0.989 | locus YBR171W, strain sec66, stronger effect = lower value 0.977 | locus YBR229C, strain ROT2, stronger effect = lower value 1.01 | locus YBR231C, strain swc5, stronger effect = lower value 0.989 | locus YBR279W, strain paf1, stronger effect = lower value 0.986 | locus YCL011C, strain gbp2, stronger effect = lower value 0.983 | locus YCL016C, strain dcc1, stronger effect = lower value 0.984 | locus YCL029C, strain bik1, stronger effect = lower value 0.964 | locus YCL061C, strain MRC1, stronger effect = lower value 0.985 | locus YCL069W, strain vba3, stronger effect = lower value 0.988 | locus YCR088W, strain abp1, stronger effect = lower value 0.99 | locus YDL005C, strain med2, stronger effect = lower value 0.99 | locus YDL035C, strain GPR1, stronger effect = lower value 1.03 | locus YDL040C, strain nat1, stronger effect = lower value 0.992 | locus YDL074C, strain BRE1, stronger effect = lower value 0.986 | locus YDL101C, strain DUN1, stronger effect = lower value 0.995 | locus YDL134C, strain PPH21, stronger effect = lower value 1.01 | locus YDL185W, strain tfp1, stronger effect = lower value 0.941 | locus YDL192W, strain arf1, stronger effect = lower value 0.974 | locus YDR001C, strain nth1, stronger effect = lower value 0.99 | locus YDR069C, strain doa4, stronger effect = lower value 1 | locus YDR101C, strain arx1, stronger effect = lower value 0.977 | locus YDR137W, strain rgp1, stronger effect = lower value 0.991 | locus YDR150W, strain NUM1, stronger effect = lower value 0.992 | locus YDR159W, strain sac3, stronger effect = lower value 1.01 | locus YDR162C, strain NBP2, stronger effect = lower value 1.01 | locus YDR195W, strain ref2 0.974 | locus YDR297W, strain sur2, stronger effect = lower value 0.997 | locus YDR318W, strain mcm21, stronger effect = lower value 0.98 | locus YDR334W, strain swr1, stronger effect = lower value 0.983 | locus YDR335W, strain msn5, stronger effect = lower value 0.986 | locus YDR388W, stronger effect = lower value 0.986 | locus YDR392W, strain spt3, stronger effect = lower value 0.924 | locus YDR502C, strain sam2, stronger effect = lower value 1 | locus YEL003W, strain gim4, stronger effect = lower value 0.998 | locus YEL037C, strain rad23, stronger effect = lower value 0.994 | locus YEL061C, strain CIN8 (second series), stronger effect = lower value 0.991 | locus YEL061C, strain CIN8, stronger effect = lower value 0.997 | locus YER015W, strain faa2, stronger effect = lower value 0.997 | locus YER016W, strain bim1, stronger effect = lower value 1 | locus YER110C, stronger effect = lower value 0.982 | locus YER111C, strain swi4, stronger effect = lower value 0.985 | locus YER155C, strain BEM2 (second series), stronger effect = lower value 1 | locus YER155C, strain BEM2, stronger effect = lower value 1 | locus YER167W, strain BCK2, stronger effect = lower value 1 | locus YFR010W, strain ubp6, stronger effect = lower value 0.992 | locus YGL078C, strain dbp3, stronger effect = lower value 0.991 | locus YGL086W, strain mad1, stronger effect = lower value 1.01 | locus YGL167C, strain pmr1, stronger effect = lower value 0.991 | locus YGL173C, strain kem1, stronger effect = lower value 0.983 | locus YGL227W, strain vid30, stronger effect = lower value 0.987 | locus YGL240W, strain doc1, stronger effect = lower value 0.974 | locus YGL248W, strain PDE1, stronger effect = lower value 1.02 | locus YGL253W, strain hxk2, stronger effect = lower value 0.987 | locus YGR078C, strain PAC10, stronger effect = lower value 1 | locus YGR135W, strain pre9, stronger effect = lower value 0.993 | locus YGR229C, strain SMI1, stronger effect = lower value 1.03 | locus YGR252W, strain gcn5, stronger effect = lower value 1.13 | locus YHR013C, strain ard1, stronger effect = lower value 0.983 | locus YHR027C, strain rpn1, stronger effect = lower value 0.987 | locus YHR030C, strain SLT2, stronger effect = lower value 1 and 0.966 | locus YHR079C, strain IRE1 (second series), stronger effect = lower value 0.972 | locus YHR079C, strain IRE1, stronger effect = lower value 0.961 | locus YHR094C, strain hxt1, stronger effect = lower value 0.969 | locus YHR129C, strain ARP1, stronger effect = lower value 0.996 | locus YHR142W, strain chs7, stronger effect = lower value 0.981 | locus YHR200W, strain rpn10, stronger effect = lower value 0.97 | locus YIL066C, strain RNR3, stronger effect = lower value 1.01 | locus YIL073C, strain SPO22, stronger effect = lower value 0.953 | locus YIL125W, strain kgd1, stronger effect = lower value 0.977 | locus YIR030C, strain dcg1, stronger effect = lower value 0.979 | locus YJL092W, strain hpr5, stronger effect = lower value 0.988 | locus YJL095W, strain BCK1 (second series), stronger effect = lower value 0.99 | locus YJL095W, strain BCK1, stronger effect = lower value 0.976 and 0.961 | locus YJL115W, strain asf1, stronger effect = lower value 0.991 | locus YJL129C, strain trk1, stronger effect = lower value 0.968 | locus YJL134W, strain LCB3, stronger effect = lower value 1.01 | locus YJL154C, strain vps35, stronger effect = lower value 1 | locus YJL164C, strain tpk1, stronger effect = lower value 0.987 | locus YJL166W, strain qcr8, stronger effect = lower value 0.993 | locus YJL168C, strain set2, stronger effect = lower value 0.973 | locus YJL187C, strain SWE1 (second series), stronger effect = lower value 0.997 | locus YJL187C, strain SWE1, stronger effect = lower value 0.986 | locus YJR043C, strain POL32, stronger effect = lower value 0.99 | locus YJR066W, strain TOR1, stronger effect = lower value 0.918
